# Measured values: the supplement of paper PMC6555819
# Columns and labels:
# Experiment in all cases: PBM binding z-score (relative to random genomic background probes); higher = stronger binding; sequences stand for … in GC…GCGATTGACAGCGTAGAATGAAGG
# [1] = test system: RARb homodimer (NR concentration 270 nM)
# Procedure, shortened: (§1)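 Probes were double-stranded and carried 34-nt variable regions with direct-repeat seeds, single-nucleotide variants, half-site ablations and random human genomic background sequences, printed on custom Agilent 4×180K protein-binding microarrays. Arrays were incubated 1 h with ligand-free nuclear receptor dimers in PBS pH 7.4, 2% milk, 0.02% Triton X-100, 1 mM DTT, 0.2 mg/mL BSA and 0.4 mg/ml salmon testes DNA. Antibodies against each partner (one per run) detected binding, and scanned fluorescence was regression-normalized. Binding z-scores use the random background probes as reference.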
# [2] = test system: RARg:RXRa (NR concentration 270 nM, RXRa partner concentration 90 nM)
# Procedure, shortened: as §1
# [3] = test system: RARg homodimer (NR concentration 270 nM)
# Procedure, shortened: as §1
# [4] = test system: RXRa DBDmut IVT, anti-RXR (DBD mutation: RXRa K156A/R161A, NR concentration 90 nM)
# Procedure, shortened: as §1
# [5] = test system: RXRa homodimer (NR concentration 180 nM)
# Procedure, shortened: as §1
# [6] = test system: THRa:RXRa (NR concentration 90 nM, RXRa partner concentration 90 nM)
# Procedure, shortened: as §1
# [7] = test system: THRa homodimer (NR concentration 90 nM)
# Procedure, shortened: as §1
# [8] = test system: VDR homodimer (NR concentration 270 nM)
# Procedure, shortened: as §1
sequence,measurement,setting,value
CAAACTAGGTCACCGGAAGGTCGAAGTCCGCATG,PBM binding z-score,[1],4.74
same,PBM binding z-score,[2],6.69
same,PBM binding z-score,[3],6
same,PBM binding z-score,[4],1.66
same,PBM binding z-score,[5],4.65
same,PBM binding z-score,[6],4.04
same,PBM binding z-score,[7],2.22
same,PBM binding z-score,[8],1.97
CCTCGGAGGACAACAGGAGGTCAGAGTTGCCAGA,PBM binding z-score,[1],3.77
same,PBM binding z-score,[2],3.42
same,PBM binding z-score,[3],3.26
same,PBM binding z-score,[4],0.349
same,PBM binding z-score,[5],2
same,PBM binding z-score,[6],3.08
same,PBM binding z-score,[7],1.6
same,PBM binding z-score,[8],1.5
GCGACTGGGGAATCAGCAGGTTACCATAACTTAA,PBM binding z-score,[1],0.164
same,PBM binding z-score,[2],-0.241
same,PBM binding z-score,[3],-0.452
same,PBM binding z-score,[4],-0.352
same,PBM binding z-score,[5],0.0152
same,PBM binding z-score,[6],0.249
same,PBM binding z-score,[7],-0.272
same,PBM binding z-score,[8],-0.345
GCTTGTAGATCAAGATTAAGAAAGACTAAGCTAA,PBM binding z-score,[1],-1.07
same,PBM binding z-score,[2],-0.362
same,PBM binding z-score,[3],-0.206
same,PBM binding z-score,[4],-0.488
same,PBM binding z-score,[5],-0.324
same,PBM binding z-score,[6],-0.364
same,PBM binding z-score,[7],-0.81
same,PBM binding z-score,[8],-0.356
TCTGGTAGATCAAGCAGGTTAAGAAAGCCTGAGT,PBM binding z-score,[1],-0.182
same,PBM binding z-score,[2],-0.3
same,PBM binding z-score,[3],-0.211
same,PBM binding z-score,[4],0.0546
same,PBM binding z-score,[5],0.202
same,PBM binding z-score,[6],-0.00478
same,PBM binding z-score,[7],-0.796
same,PBM binding z-score,[8],0.261
CCGACTGGAGCAAGGTTACCATAACGCACAGCCA,PBM binding z-score,[1],1.15
same,PBM binding z-score,[2],0.461
same,PBM binding z-score,[3],0.534
same,PBM binding z-score,[4],0.587
same,PBM binding z-score,[5],0.971
same,PBM binding z-score,[6],1.16
same,PBM binding z-score,[7],0.379
same,PBM binding z-score,[8],0.142
CCTACTGGGCCACGAAAGGTCATTGAATCAGTGA,PBM binding z-score,[1],4.71
same,PBM binding z-score,[2],4.78
same,PBM binding z-score,[3],4.92
same,PBM binding z-score,[4],0.485
same,PBM binding z-score,[5],5.26
same,PBM binding z-score,[6],3.64
same,PBM binding z-score,[7],0.999
same,PBM binding z-score,[8],1.9
